Results reported in the supplement of paper PMC10849652.
The full data set covers some 8,800 targets. This sample favours those with a hit. About 0.5% of all pairs of compound and target were hits.

How the values were obtained:
Assay in all cases: log2 fold change, soluble protein after heating vs DMSO (PISA); higher = thermal stabilisation; K562 lysate, 10 uM; active = over 0.2 and 3.5 SD of the protein, either way, in both replicates (recomputed)
erlotinib = compound: C#Cc1cccc(Nc2ncnc3cc(OCCOC)c(OCCOC)cc23)c1 [erlotinib]
Procedure, shortened: (§1)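 The values are log-two fold changes in thermal stability compared with solvent controls and come from duplicates. They were obtained by TMTpro 16plex LC-MS/MS, with channel sums equalised, on the supernatant after 21,000xg for 90 min. That supernatant came from crude K562 extract at 1 mg/mL protein treated with 10 μM compound for 30 min, heated for 3 min across 48°C-58°C, pooled and brought to 0.5% NP-40 at 4°C.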

[1] = compound: C1=CC(=CC=C1C2=NC3=C(N2)C=C(C=C3)C(=O)N)OC4=CC=C(C=C4)Cl
Procedure, shortened: as §1

[2] = compound: C1=CC2=NC=CN=C2C=C1/C=C/3\C(=O)NC(=O)S3
Procedure, shortened: as §1

[3] = compound: C/C(=N\NC(=O)C1=CC(=CC=C1)S(=O)(=O)N2CCOCC2)/C3=C(C=CC(=C3)Cl)O
Procedure, shortened: as §1

[4] = compound: C1=CC2=C(C=CC(=C2)/C=C\3/C(=O)NC(=NCC4=CC=CS4)S3)N=C1
Procedure, shortened: as §1

[5] = compound: C1=CC=C(C=C1)C2=NC(=C(N2)C3=CC=NC=C3)C4=CC(=C(C=C4)Cl)O
Procedure, shortened: as §1

[6] = compound: C1=CC=C2C(=C1)C3=NNC4=CC=CC(=C43)C2=O
Procedure, shortened: as §1

[7] = compound: C1CCN(C1)C(=O)NC2=CC=CC(=C2)NC3=NC=C(C(=N3)NCCC4=CN=CN4)Br
Procedure, shortened: as §1

[8] = compound: C1CN(CCC1(CC2=CC=C(C=C2)Cl)N)C3=NC=NC4=C3C=CN4
Procedure, shortened: as §1

IRAK-1-4 Inhibitor I = compound: C1COCCN1CCN2C3=CC=CC=C3N=C2NC(=O)C4=CC(=CC=C4)[N+](=O)[O-] [IRAK-1-4 Inhibitor I]
Procedure, shortened: as §1

Measured: log2 fold change

OSBPL1A (UniProt Q9BXW6)
inactive: erlotinib 0.235 | [1] 0.205 | [2] 0.038

MYOM1 (UniProt P52179)
active: IRAK-1-4 Inhibitor I 0.503
inactive: erlotinib -0.015 | [3] 0.033 | [1] -0.062 | [4] -0.228 | [2] -0.076 | [5] -0.009 | [6] 0.098 | [7] -0.023 | [8] 0.142

NUB1 (UniProt H7C5N1)
inactive: [5] 0.163 | IRAK-1-4 Inhibitor I 0.183

OCRL (UniProt Q01968)
inactive: erlotinib -0.057 | [3] -0.031 | [1] 0.04 | [4] 0.085 | [2] -0.012 | [5] 0.054 | [6] -0.1 | [7] 0.02 | [8] 0.055 | IRAK-1-4 Inhibitor I 0.068

NUMB (UniProt P49757)
inactive: erlotinib -0.029 | [3] 0.01 | [1] 0.044 | [4] -0.052 | [2] -0.009 | [5] -0.009 | [6] -0.029 | [7] -0.107 | [8] -0.043 | IRAK-1-4 Inhibitor I 0.022

NFATC4 isoform 2 (UniProt Q14934)
inactive: [4] -0.132 | [2] -0.064 | [6] -0.224 | [7] -0.07 | [8] -0.012
active: [3] -0.627

PANK2 (UniProt Q9BZ23)
inactive: [3] -0.012 | [4] -0.019 | [2] 0.011 | [5] -0.078 | [6] -0.044 | [7] -0.008 | [8] -0.06 | IRAK-1-4 Inhibitor I 0.14

ORC1 (UniProt Q13415)
inactive: [7] 0.216 | [8] 0.05

MUC5AC (UniProt P98088)
inactive: [5] 0.015 | IRAK-1-4 Inhibitor I -0.074

NGLY1 (UniProt Q96IV0)
inactive: erlotinib 0.022 | [3] -0.064 | [1] -0.031 | [4] -0.01 | [2] -0.009 | [5] 0.009 | [6] -0.063 | [7] -0.001 | [8] -0.011 | IRAK-1-4 Inhibitor I -0.024

OAT (UniProt P04181)
inactive: erlotinib -0.006 | [3] -0.074 | [1] -0.04 | [4] 0.023 | [2] 0.007 | [5] -0.017 | [6] -0.038 | [7] -0.033 | [8] 0.008 | IRAK-1-4 Inhibitor I 0.018

MYH6 (UniProt P13533)
Sequence of UniProt P13533 (P13533 whole entry, looked up): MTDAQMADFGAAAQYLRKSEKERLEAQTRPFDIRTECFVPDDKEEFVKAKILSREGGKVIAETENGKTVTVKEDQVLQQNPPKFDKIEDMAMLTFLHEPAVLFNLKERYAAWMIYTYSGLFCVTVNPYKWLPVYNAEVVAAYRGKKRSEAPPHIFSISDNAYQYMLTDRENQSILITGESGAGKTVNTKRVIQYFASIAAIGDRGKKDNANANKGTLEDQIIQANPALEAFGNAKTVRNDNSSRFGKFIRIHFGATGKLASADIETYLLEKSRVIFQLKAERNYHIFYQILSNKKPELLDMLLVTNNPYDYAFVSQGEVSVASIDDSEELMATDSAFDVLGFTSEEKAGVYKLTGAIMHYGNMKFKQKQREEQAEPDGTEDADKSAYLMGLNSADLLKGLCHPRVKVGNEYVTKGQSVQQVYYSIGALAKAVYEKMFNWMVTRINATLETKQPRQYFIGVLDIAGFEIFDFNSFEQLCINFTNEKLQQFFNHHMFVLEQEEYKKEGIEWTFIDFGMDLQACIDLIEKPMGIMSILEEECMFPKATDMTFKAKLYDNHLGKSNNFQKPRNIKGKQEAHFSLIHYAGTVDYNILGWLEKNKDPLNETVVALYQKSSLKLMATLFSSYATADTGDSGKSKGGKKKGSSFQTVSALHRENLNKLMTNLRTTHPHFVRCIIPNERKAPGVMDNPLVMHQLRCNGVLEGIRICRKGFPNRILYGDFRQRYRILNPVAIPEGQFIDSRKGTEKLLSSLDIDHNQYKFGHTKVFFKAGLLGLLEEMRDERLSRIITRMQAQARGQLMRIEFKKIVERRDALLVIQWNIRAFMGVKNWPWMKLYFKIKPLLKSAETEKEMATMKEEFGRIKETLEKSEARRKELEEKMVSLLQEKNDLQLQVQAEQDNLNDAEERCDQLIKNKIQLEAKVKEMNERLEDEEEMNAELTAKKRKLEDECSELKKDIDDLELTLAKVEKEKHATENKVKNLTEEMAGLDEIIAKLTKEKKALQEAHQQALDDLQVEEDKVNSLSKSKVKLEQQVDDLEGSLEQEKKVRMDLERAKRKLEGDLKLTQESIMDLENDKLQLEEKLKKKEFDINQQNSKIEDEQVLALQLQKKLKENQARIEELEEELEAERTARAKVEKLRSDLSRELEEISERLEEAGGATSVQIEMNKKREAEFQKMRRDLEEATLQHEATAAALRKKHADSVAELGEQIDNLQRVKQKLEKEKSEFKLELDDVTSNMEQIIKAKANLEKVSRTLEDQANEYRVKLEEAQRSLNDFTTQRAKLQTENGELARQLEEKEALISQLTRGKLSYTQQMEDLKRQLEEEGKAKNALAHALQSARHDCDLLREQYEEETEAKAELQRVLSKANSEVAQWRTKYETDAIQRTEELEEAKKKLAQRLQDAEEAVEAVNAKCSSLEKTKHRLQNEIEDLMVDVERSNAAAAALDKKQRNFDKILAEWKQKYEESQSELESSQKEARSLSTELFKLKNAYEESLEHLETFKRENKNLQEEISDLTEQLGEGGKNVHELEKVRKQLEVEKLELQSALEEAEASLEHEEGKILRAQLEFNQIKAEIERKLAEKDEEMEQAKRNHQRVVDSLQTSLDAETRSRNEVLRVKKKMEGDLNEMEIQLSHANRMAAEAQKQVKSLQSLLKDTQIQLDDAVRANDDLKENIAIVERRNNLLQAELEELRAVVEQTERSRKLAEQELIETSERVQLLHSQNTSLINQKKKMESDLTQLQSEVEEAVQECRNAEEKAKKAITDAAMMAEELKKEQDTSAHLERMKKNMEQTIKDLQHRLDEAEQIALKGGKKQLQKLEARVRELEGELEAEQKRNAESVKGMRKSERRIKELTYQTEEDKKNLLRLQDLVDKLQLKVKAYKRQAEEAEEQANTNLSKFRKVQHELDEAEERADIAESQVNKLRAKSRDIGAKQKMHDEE
inactive: erlotinib 0.107 | [1] 0.08 | [2] 0.304 | [5] 0.029 | [7] -0.049 | [8] 0.115 | IRAK-1-4 Inhibitor I 0.052

NNT (UniProt Q13423)
inactive: erlotinib -0.027 | [3] 0.013 | [1] -0.014 | [4] -0.012 | [2] -0.006 | [5] -0.008 | [6] -0.033 | [7] 0 | [8] 0.031 | IRAK-1-4 Inhibitor I -0.026

P2RY1 (UniProt P47900)
inactive: erlotinib -0.014 | [1] -0.07 | [2] 0.148 | [5] 0.023 | [7] -0.024 | [8] 0.094 | IRAK-1-4 Inhibitor I 0.07

NDC1 (UniProt Q9BTX1)
inactive: erlotinib -0.002 | [3] 0.015 | [1] 0.026 | [4] 0.047 | [2] 0.031 | [5] -0.005 | [6] -0.077 | [7] 0.013 | [8] 0.024 | IRAK-1-4 Inhibitor I 0.026

NRIP1 (UniProt P48552)
Sequence of UniProt P48552 (P48552 whole entry, looked up): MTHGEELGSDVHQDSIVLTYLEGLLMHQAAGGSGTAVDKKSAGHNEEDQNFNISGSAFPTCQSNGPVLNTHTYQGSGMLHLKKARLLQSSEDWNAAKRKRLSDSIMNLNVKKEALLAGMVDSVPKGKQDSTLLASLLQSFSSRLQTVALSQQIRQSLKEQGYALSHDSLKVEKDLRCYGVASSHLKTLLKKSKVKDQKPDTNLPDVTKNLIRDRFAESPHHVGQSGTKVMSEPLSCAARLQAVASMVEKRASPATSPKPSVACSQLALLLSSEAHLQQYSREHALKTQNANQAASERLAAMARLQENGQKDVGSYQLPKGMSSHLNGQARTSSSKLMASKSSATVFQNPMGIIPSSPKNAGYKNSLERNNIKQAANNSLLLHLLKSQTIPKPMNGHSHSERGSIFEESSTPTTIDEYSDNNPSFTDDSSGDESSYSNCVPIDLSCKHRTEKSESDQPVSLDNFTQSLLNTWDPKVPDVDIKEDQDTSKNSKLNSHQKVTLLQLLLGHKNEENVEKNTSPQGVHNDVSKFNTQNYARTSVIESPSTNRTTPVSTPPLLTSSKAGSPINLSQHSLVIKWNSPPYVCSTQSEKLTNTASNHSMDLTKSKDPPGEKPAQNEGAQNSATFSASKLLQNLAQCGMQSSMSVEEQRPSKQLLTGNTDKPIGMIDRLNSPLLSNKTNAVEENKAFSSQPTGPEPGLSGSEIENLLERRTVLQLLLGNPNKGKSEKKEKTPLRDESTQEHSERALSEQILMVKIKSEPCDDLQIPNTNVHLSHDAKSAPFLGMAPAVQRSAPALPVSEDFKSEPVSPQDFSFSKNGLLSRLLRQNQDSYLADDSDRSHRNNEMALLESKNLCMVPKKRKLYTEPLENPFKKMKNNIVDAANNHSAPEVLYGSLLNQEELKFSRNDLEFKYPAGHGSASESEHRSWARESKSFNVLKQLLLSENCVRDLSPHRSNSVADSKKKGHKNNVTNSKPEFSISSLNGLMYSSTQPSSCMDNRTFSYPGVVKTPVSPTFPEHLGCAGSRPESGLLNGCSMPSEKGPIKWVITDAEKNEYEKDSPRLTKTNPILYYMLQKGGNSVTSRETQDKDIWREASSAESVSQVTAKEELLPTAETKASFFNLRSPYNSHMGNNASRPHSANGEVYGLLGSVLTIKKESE
inactive: erlotinib 0.031 | [1] 0 | [2] -0.033 | [5] 0.024 | IRAK-1-4 Inhibitor I 0.114

NUDT6 (UniProt P53370)
inactive: erlotinib -0.01 | [3] 0.113 | [1] -0.02 | [5] -0.008 | [6] 0.111 | [7] -0.06 | [8] 0.06 | IRAK-1-4 Inhibitor I 0.032
active: [4] -0.518

PAGE2B (UniProt Q5JRK9)
Sequence of UniProt Q5JRK9 (Q5JRK9 whole entry, looked up): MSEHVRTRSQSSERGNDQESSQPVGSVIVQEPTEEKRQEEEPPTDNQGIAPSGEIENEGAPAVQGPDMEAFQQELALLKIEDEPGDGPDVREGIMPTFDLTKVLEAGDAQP
inactive: erlotinib 0.056 | [3] 0.038 | [1] -0.033 | [4] -0.085 | [5] -0.021 | [6] 0.093 | [7] 0.055 | [8] 0.055 | IRAK-1-4 Inhibitor I 0.148

NAA16 (UniProt Q6N069)
inactive: [3] -0.036 | [4] -0.022 | [2] 0.027 | [5] -0.127 | [6] -0.206 | [7] 0.136 | [8] -0.038 | IRAK-1-4 Inhibitor I 0.017

NPLOC4 (UniProt I3L3I1)
inactive: [2] -0.029 | [7] -0.128 | [8] 0.046

NOCT (UniProt Q9UK39)
inactive: erlotinib -0.129 | [1] 0.061 | [5] 0.1 | [7] -0.134 | [8] 0.06 | IRAK-1-4 Inhibitor I 0.007

NR3C1 isoform 3 (UniProt P04150)
inactive: erlotinib 0.061 | [3] -0.019 | [1] -0.058 | [4] -0.075 | [2] 0.09 | [5] 0.044 | [7] 0.047 | [8] -0.064 | IRAK-1-4 Inhibitor I -0.059

MYLK (UniProt Q15746)
Sequence of UniProt Q15746 (Q15746 whole entry, looked up): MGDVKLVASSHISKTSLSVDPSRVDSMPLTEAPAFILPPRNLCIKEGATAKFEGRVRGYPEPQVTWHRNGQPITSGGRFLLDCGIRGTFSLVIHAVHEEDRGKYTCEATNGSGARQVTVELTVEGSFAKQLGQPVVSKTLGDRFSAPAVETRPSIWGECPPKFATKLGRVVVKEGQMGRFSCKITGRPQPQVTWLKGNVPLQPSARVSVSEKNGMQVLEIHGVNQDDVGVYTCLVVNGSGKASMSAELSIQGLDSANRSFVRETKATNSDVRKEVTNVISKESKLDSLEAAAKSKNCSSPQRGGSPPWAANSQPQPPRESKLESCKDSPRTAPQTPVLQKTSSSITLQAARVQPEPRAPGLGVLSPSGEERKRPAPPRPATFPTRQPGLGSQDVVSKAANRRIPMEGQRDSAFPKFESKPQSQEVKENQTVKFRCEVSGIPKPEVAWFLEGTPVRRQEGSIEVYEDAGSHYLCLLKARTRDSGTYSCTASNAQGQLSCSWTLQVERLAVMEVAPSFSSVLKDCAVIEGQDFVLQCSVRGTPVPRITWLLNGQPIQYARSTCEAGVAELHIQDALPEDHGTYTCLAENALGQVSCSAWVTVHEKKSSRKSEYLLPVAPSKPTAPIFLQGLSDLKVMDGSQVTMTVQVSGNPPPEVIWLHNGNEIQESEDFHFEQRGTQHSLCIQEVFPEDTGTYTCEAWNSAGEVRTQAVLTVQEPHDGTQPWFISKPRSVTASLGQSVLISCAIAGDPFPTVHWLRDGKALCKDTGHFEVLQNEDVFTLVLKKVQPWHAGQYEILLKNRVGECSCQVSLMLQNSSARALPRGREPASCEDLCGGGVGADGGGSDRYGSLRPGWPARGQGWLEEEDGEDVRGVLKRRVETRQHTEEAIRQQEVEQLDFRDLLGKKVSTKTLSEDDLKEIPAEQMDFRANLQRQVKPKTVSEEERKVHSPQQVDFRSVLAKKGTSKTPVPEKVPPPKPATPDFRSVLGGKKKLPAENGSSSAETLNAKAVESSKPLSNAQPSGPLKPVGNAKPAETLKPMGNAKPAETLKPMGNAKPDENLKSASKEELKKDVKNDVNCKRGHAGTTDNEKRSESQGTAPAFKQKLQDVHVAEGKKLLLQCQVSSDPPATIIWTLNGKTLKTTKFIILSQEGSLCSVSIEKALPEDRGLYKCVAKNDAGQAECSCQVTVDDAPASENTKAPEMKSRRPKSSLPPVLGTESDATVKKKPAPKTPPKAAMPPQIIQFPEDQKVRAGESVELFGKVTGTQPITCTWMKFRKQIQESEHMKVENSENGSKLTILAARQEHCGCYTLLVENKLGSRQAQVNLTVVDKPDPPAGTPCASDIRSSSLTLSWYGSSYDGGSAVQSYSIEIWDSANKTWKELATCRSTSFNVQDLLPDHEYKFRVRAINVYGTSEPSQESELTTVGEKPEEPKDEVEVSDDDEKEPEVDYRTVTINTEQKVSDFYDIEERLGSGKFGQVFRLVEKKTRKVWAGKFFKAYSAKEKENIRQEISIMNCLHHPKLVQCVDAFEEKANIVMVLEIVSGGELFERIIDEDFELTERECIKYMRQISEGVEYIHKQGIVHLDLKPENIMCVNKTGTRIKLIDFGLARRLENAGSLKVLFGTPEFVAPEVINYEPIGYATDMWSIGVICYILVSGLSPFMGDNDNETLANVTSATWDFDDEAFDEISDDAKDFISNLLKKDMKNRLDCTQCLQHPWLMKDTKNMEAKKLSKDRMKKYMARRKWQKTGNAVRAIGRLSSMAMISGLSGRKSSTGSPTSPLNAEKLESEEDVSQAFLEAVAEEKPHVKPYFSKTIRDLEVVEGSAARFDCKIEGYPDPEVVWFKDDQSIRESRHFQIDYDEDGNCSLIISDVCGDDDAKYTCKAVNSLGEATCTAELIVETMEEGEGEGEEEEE
inactive: [3] -0.067 | [4] 0.027 | [2] 0.025 | [6] 0.345 | [7] 0.106 | [8] -0.262
